DT40 TDP1 CPT = qHTS for Inhibitors of human tyrosyl-DNA phosphodiesterase 1 (TDP1): qHTS in cells in presence of CPT. chicken DT40 Tdp1-/-;hTDP1 cells + 20 nM CPT, ATP luminescence, 48 h. Potency, µM (titrated, usually from 46.2 µM), without a hit: at the top dose activity change, negative = growth inhibition, hits mostly inhibitors. 420,000 compounds, 12% hits; also: potency is read from the fitted curve at half-maximal effect; nearly all actives have a fitted effect of over 55% in size
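Chicken DT40 Tdp1-/- cells stably complemented with human TDP1 were seeded at 400 cells/well in medium containing 20 nM camptothecin, exposed to pin-transferred compounds, and grown at 37 °C for at least 48 hr. Viability was read as ATP luminescence.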
VP16 counter = VP16 counterscreen qHTS for inhibitors of ROR gamma transcriptional activity; Potency, µM (series often up to 53.6 µM), for inactives: at the top dose activity, negative = inhibition, actives largely listed as inhibitors; Drosophila S2 Gal4-VP16 UAS-luciferase, luminescence, 20 h; 310,000 compounds, 3.5% hits;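 also: Gal4-VP16 expression switched on by copper sulfate through the metallothionein promoter; potency is read from the fitted curve at half-maximal effect; nearly all actives have a fitted effect of over 50% in size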
DT40 TDP1 no CPT = qHTS for Inhibitors of human tyrosyl-DNA phosphodiesterase 1 (TDP1): qHTS in cells in absence of CPT | DT40 Tdp1-/- hTDP1 cells, no CPT, ATP luminescence, 48 h | Potency, µM (series often up to 46.2 µM), inactives show top-dose activity change, negative = growth inhibition, hits mostly inhibitors | 420,000 compounds, 15% hits; also: potency is read from the fitted curve at half-maximal effect; nearly all actives have a fitted effect of over 55% in size
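Chicken DT40 Tdp1-/- cells stably complemented with human TDP1 were seeded at 400 cells/well with DMSO in place of 20 nM camptothecin. After compound pinning, cells grew at least 48 hr at 37 °C; viability read by CellTiter-Glo luminescence.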
RORgamma inh = qHTS for inhibitors of ROR gamma transcriptional activity; 310,000 compounds, 5.4% hits; Drosophila S2 Gal4-RORgamma UAS-luciferase reporter, 20 h; Potency, µM (titrated, usually from 53.6 µM), for inactives: at the highest dose activity change, negative = inhibition, most hits filed as inhibitors; Nuclear receptor ROR-gamma (Mus musculus), P51450; also: potency is read from the fitted curve at half-maximal effect; nearly all actives have a fitted effect of over 60% in size
Target sequence (P51450 whole entry, looked up, the tested form may be a part): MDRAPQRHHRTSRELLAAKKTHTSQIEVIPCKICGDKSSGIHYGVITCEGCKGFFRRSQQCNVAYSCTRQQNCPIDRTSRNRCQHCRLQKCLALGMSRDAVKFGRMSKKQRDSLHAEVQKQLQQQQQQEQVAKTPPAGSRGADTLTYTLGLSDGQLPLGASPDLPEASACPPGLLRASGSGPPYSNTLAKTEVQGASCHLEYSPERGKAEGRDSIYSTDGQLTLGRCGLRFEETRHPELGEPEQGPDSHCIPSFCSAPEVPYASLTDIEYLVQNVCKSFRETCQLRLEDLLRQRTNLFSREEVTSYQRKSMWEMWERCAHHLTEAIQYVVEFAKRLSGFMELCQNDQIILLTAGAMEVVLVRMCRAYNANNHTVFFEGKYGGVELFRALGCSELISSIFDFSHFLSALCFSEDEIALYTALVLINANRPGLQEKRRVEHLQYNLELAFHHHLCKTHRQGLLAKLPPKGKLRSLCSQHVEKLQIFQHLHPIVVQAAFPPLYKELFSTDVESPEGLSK
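ROR gamma transcriptional activity was tracked as Gal4-UAS luciferase output in stably transfected Drosophila Schneider cells, with compound added 1 hr before 700 uM copper sulfate induction and a 20 hr ambient-temperature incubation.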
IL-1B inflam inh = qHTS for Inhibitors of Inflammasome Signaling: IL-1-beta AlphaLISA Primary Screen; activity change, % at 57.5 µM; THP-1 LPS/ATP IL-1B secretion, AlphaLISA, 16 h; hits give low values; AID 743279, 2014; 360,000 compounds, 4.7% hits; in the data active = activity change below about -50%; inconclusive = mostly about -30% to -49%
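THP-1 cells pretreated 1 hr with compounds (up to 57.5 uM final), then stimulated with LPS (250 ng/mL final) plus ATP (1.25 mM final); secreted IL-1B measured by AlphaLISA after 16 hr, decreased signal indicating inhibition.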
ELG1 repair inh = qHTS screen for small molecules that inhibit ELG1-dependent DNA repair in human embryonic kidney (HEK293T) cells expressing luciferase-tagged ELG1; HEK293T ELG1-luciferase reporter, luminescence, 16 h; DNA damage induced by 5-fluorouridine; Potency, µM (doses to about 46.1 µM), for inactives: at the highest dose activity change, negative = inhibition, hits mostly inhibitors; 330,000 compounds, 2.3% hits; AID 504467, 2011; also: potency is read from the fitted curve at half-maximal effect; nearly all actives have a fitted effect of over 55% in size
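Reporter activity after DNA damage by 5-fluorouridine is monitored. Compound-treated cells incubate 16 hr at 37 °C, then ONE-Glo is added for 30 min before luminescence reading.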
Starred values were filed as active, the others as inactive; ? = inconclusive; nt = no result shown; [ ] = dose if it differs, or a comment. Compounds with a hit are over-represented: about 21% of the library has one in this group of screens. Unless noted, calls follow the shape of the dose curve; as a rule, active = well fitted curve in the direction sought with a large enough effect; inconclusive = small, poorly fitted or top-dose-only effect, or another doubt; inactive = no such curve, though single readings can be large; an effect the other way counts as inactive or inconclusive. % is scaled to controls: 0 for no effect and ±100 for the full control effect.

SMILES	DT40 TDP1 CPT	VP16 counter	DT40 TDP1 no CPT	RORgamma inh	IL-1B inflam inh	ELG1 repair inh
COc1cc(/C=C/C(=O)N2CCN(Cc3ccccc3)CC2)cc(OC)c1OC	-73%	0%	18µM*	-2%	4	-25%
CC[C@]12c3[nH]c4cc(CCC(=O)N(C)C)ccc4c3CCN1C(=O)[C@@H](CC(=O)NCc1ccco1)C[C@@H]2C(=O)N1CCN(C(=O)C2CC2)CC1	-11%	nt	-5%	nt	-3	2%
CS(=O)(=O)c1ccc(Cl)c(NC(=O)COC(=O)CCN2C(=O)C3CC=CCC3C2=O)c1 (stereo not given)	-3%	nt	1%	nt	12	nt
COc1ccccc1Nc1nn2c(=O)c3ccc(C(=O)NC4CCC(C)CC4)cc3nc2s1 (stereo not given)	5.8µM*	nt	5.2µM*	nt	nt	nt
COc1ccccc1NC(=O)c1sc2nc(N3CCOCC3)c3c(c2c1N)CC(C)(C)OC3	2%	nt	5%	nt	nt	nt
O=C(OCCOc1ccccc1F)c1cccc(S(=O)(=O)N2CCOCC2)c1	-3%	nt	-8%	nt	32	-3%
Cc1cccc(-n2ccnc2SCC(=O)Nc2nnc(C)s2)c1	?	4%	15µM*	-26%	-11	?
CCOc1ccc(CN2CCN(Cc3cnc(-c4ccccc4)s3)CC2CCO)cc1 (stereo not given)	?	-2%	21µM*	-1%	8	?
O=C(NCC1Cc2cccc(-c3ncccn3)c2O1)C1CCCO1 (stereo not given)	-4%[9.04 µM]	nt	-21%	nt	nt	nt
CN(CC(=O)Nc1ccc(Cl)c(Cl)c1)CC(=O)N1CCCCCC1	?	nt	26µM*	nt	-15	nt
CC[C@H](C)[C@H](NC(=O)[C@H](Cc1ccc(O)cc1)NC(=O)[C@@H](NC(=O)[C@@H](N)CCCN=C(N)N)C(C)C)C(=O)N[C@@H](Cc1cnc[nH]1)C(=O)N1CCC[C@H]1C(=O)N[C@@H](Cc1ccccc1)C(=O)O	nt	-5%	nt	2%	nt	nt
Cn1c(/C(C#N)=C(\O)c2cccc(F)c2)nc2ccccc21	-1%	7.1µM*	?	7.1µM*	2	21%
COc1cccc(OC)c1NC(=O)c1nc2c(nnn2Cc2ccccc2Cl)c(=O)[nH]1	-8%	1%	-6%	-23%	20	-7%
CC(C)Oc1cccc(C(=O)Nc2nnc([C@@H]3C[C@H](O)[C@@H](CO)O3)s2)c1	7%	nt	-4%	nt	6	nt
Cc1ccc(-c2cn3c(n2)sc2cc(C(=O)NC4CCCCC4)ccc23)cc1	4.1µM*	nt	4.6µM*	nt	nt	nt
COc1ccc(Oc2ncc3nc(-c4cccc(C#N)c4)c(=O)n(Cc4cccc(OC)c4)c3n2)cc1	2%	-4%	-93%	-16%	nt	nt
COc1ccc(CN(CC2CCC(C(=O)O)CC2)C(=S)Nc2cc(C)ccc2C)cc1 (stereo not given)	-15%	-8%	-5%	41%	43	0%
CC1=C(C(=O)OC2CCCCC2)C(c2cccnc2)n2nnnc2N1 (stereo not given)	8.2µM*	16µM*	12µM*	24%	-10	-7%
Cn1c(SCC(=O)NCc2ccc(F)cc2)ncc(C(=O)Nc2ccccc2)c1=O	?	nt	?	nt	30	7%
COc1cc(NC(=O)C2CCCCC2)c(OC)cc1NC(=O)c1ccco1	-26%	-2%	?	9%	0	-28%
CC(=O)Nc1ccc2c(COC(=O)[C@@H](NS(=O)(=O)c3ccc(C)cc3)C(C)C)cc(=O)oc2c1	1%	nt	?	nt	-3	?
CCc1sc(-c2cc3ccccc3oc2=O)nc1-c1ccc(C)cc1	9%	nt	-19%	nt	nt	nt
CC(C)(C)c1cc(CP(=O)(c2ccccc2)c2ccccc2)cc(C(C)(C)C)c1O	?	?	?	7%	?	-23%
O=C(COc1ccc(Cl)cc1Br)Nc1ccccc1N1CCCC1	21µM*	nt	?	nt	-3	?
COCC(=O)N1CCC2(CCN(Cc3ccncc3)CC2)CC1	22%	21%	3%	4%	nt	nt
SMILES	DT40 TDP1 CPT	VP16 counter	DT40 TDP1 no CPT	RORgamma inh	IL-1B inflam inh	ELG1 repair inh
CC(/C=C1\SC(=O)N(CC(=O)Nc2ccc(O)cc2)C1=O)=C\c1ccccc1	-24%	-14%	-24%	20%	-76*	?
COc1ccc(NC(=O)c2c(F)c(F)c(F)c(F)c2F)cc1Cl	10%	-10%	-14%	-8%	-3	-18%
CCOC(=O)c1cnn2c(C)cc(-c3ccccc3)nc12	-11%	-18%	-1%	-4%	-23	?
O=C(CSc1nc2ccccc2nc1Cc1ccccc1)Nc1ccccc1C(F)(F)F	-23%	nt	-12%	nt	nt	nt
O=[N+]([O-])c1ccc(NN=Cc2cccc(O)c2)nc1	23µM*	nt	?	nt	35	nt
O=C(NC1C/C=C\C(c2ccccc2)N(c2ccccc2)C(=O)C1)OCC1c2ccccc2-c2ccccc21 (stereo not given)	-82%	nt	0.16µM*	nt	?	-4%
CCc1nn(CC(=O)NCCC(C)C)c(=O)c2cc3occc3n12	-13%	nt	?	nt	nt	nt
Cc1ccc(/C=N/NC(=O)c2cc3c(ccc4ccccc43)o2)o1	?	nt	?	nt	-61*	?
COc1ccc(-c2oc3ncn4nc(COc5ccc(C)cc5)nc4c3c2-c2ccc(OC)cc2)cc1	-3%	nt	?	nt	nt	nt
Cc1ccc(CNC(=O)NC2COc3ccccc3C2)cc1 (stereo not given)	-10%	nt	-22%	nt	nt	nt
O=C1/C(=C/c2ccco2)N=C(N2CCCCC2)N1c1ccccc1	21µM*	0%	18µM*	-17%	-8	-19%
COc1ccc(C(CNC(=O)c2oc3c(Cl)cccc3c2C)N2CCCC2)cc1 (stereo not given)	16µM*	nt	23µM*	nt	?	?

From PubChem BioAssay
